{
  "source": "PubChem BioAssay (EPA / NIEHS)",
  "note": "Results filed as inconclusive are left out. The source made the active and inactive calls. The calls were made as follows: active = hit-call score of the fitted dose curve at least 0.9, where 1 is the maximum; inconclusive = response in the unintended direction; inactive = score below 0.9.",
  "data": [
    {"biological_target": "Nuclear receptor subfamily 1 group I member 3 (Homo sapiens) (UniProt Q14994)", "sequence (Q14994 whole entry, looked up)": "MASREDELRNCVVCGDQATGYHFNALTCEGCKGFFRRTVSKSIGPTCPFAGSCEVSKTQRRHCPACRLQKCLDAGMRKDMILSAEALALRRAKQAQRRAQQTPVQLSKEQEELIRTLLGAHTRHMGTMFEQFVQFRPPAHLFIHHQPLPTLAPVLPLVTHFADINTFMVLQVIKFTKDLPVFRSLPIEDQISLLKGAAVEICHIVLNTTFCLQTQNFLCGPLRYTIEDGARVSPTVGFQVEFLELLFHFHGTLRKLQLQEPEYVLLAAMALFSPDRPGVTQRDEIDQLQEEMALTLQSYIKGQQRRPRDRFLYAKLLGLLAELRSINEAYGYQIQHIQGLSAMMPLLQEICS", "experiment": "ATG_CAR_TRANS: Attagene TRANS-FACTORIAL HepG2 Assay for human Constitutive Androstane Receptor (CAR) (AID 2282969);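 also: activators raise reporter mRNA above DMSO so AC50 marks induction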", "conditions": "HepG2 Attagene TRANS-FACTORIAL CAR reporter", "procedure": "ATG_TRANS is a cell-based, multiplexed-readout assay that uses HepG2, a human liver cell line, with measurements taken at 24 hours after chemical dosing in a 24-well plate.ATG_CAR_TRANS is one of 30 assay component(s) measured or calculated from the ATG_TRANS assay. It is designed to make measurements of mRNA induction, a form of inducible reporter, as detected with fluorescence intensity signals by Reverse transcription polymerase chain reaction (RT-PCR) and Capillary electrophoresis technology.Data from the assay component ATG_CAR_TRANS was analyzed into 1 assay endpoint. This assay endpoint, ATG_CAR_TRANS, was analyzed in the positive analysis fitting direction relative to DMSO as the negative control and baseline of activity. Using a type of inducible reporter, measures of mRNA for gain-of-signal activity can be used to understand the reporter gene at the transcription factor-level as they relate to the gene NR1I3. Furthermore, this assay endpoint can be referred to as a primary readout, because this assay has produced multiple assay endpoints where this one serves a reporter gene function. To generalize the intended target to other relatable targets, this assay endpoint is annotated to the nuclear receptor intended target family, where the subfamily is non-steroidal.\nHuman liver HepG2 cells are transiently transfected with multiple reporter transcription units (MRTUs) in 6-well plates using FuGene 6 reagent (Roche; 3 ml FuGene/1 mg DNA). The MRTU constructs are regulated by a cis-regulating element (promoter). […] A major difference between the CIS and TRANS system is that in CIS activities of endogenous TFs are measured, whereas the TRANS assay evaluates changes in activities of exogenous, chimeric NR-Gal4 proteins. […] At the end of 24 hour incubation, total RNA was isolated using TriZol reagent (Invitrogen). The isolated RNA is then reverse-transcribed using oligo(dT) primer and Mo-MLV reverse transcriptase (Invitrogen) with DNAse I (Ambion) treatment for 30 min. The one-tenth of the produced cDNA was amplified by PCR using Taq DNA polymerase (Invitrogen) and two reporter sequence-specific primers. The PCR products were fluorescently labeled by primer extension with 6-arboxyfluorescein (6-FAM) 5'-labeled reporter sequence-specific primer (2 min at 95 C, 20 s at 68 C and 10 min at 72 C) and these products were digested with 5U of HpaI (New England Biolabs) for 2h at 37 C. The fragments were purified using Qiaquick PCR columns (Qiagen), analyzed on an ABI 3130xL genetic analyzer (Applied Biosystems) with peak positions identified by using a set of X-rhodamine (ROX)-labeled MapMarker1000 molecular weight standards (BioVentures). The raw capillary electrophoresis data was processed using Attagraph software (Attagene).", "values": [
      {"molecule": "CCOC(=O)[C@H](O)[C@@H](O)C(=O)OCC", "outcome": "inactive"},
      {"molecule": "CC(=O)OCCc1ccccc1", "outcome": "inactive"},
      {"molecule": "O=C(O)CC(C(=O)O)S(=O)(=O)O", "note": "(stereo not given)", "outcome": "inactive"},
      {"molecule": "COC(Cc1ccccc1)OC", "outcome": "inactive"},
      {"molecule": "Cc1noc(NS(=O)(=O)c2ccc(N)cc2)c1C", "outcome": "inactive"},
      {"molecule": "CC(C)c1cccc(C(C)C)c1N", "outcome": "inactive"},
      {"molecule": "CC(C)COC(=O)CC(C(=O)OCC(C)C)S(=O)(=O)O", "note": "(stereo not given)", "outcome": "inactive"},
      {"molecule": "Oc1ccc(-c2ccccc2)c(Cl)c1", "outcome": "inactive"},
      {"molecule": "CCC1(C)C(=O)N(Cl)C(=O)N1Cl", "note": "(stereo not given)", "outcome": "inactive"},
      {"molecule": "CC1=C(O)C(=O)C(C)O1", "note": "(stereo not given)", "outcome": "inactive"},
      {"molecule": "Nc1cccc(N)n1", "outcome": "inactive"},
      {"molecule": "Clc1cc(Cl)c(Cl)c(Cl)c1Cl", "outcome": "inactive"},
      {"molecule": "CC=C(C)C(C)=O", "outcome": "inactive"},
      {"molecule": "Cc1ccc2c(c1)CCCN2", "outcome": "inactive"},
      {"molecule": "COC(=O)c1ccc(C(=O)OC)c(C(=O)OC)c1", "outcome": "inactive"},
      {"molecule": "c1ccc(Nc2cccc3ccccc23)cc1", "outcome": "inactive"},
      {"molecule": "C=C(C)C(=O)OCCCCCCCCCCCC", "outcome": "inactive"},
      {"molecule": "C=CC(=O)OCCCCCCOC(=O)C=C", "outcome": "inactive"},
      {"molecule": "CCCCCC1=CCCC1=O", "outcome": "inactive"},
      {"molecule": "C=CCOC(=O)c1ccc(C(=O)OCC=C)c(C(=O)OCC=C)c1", "outcome": "inactive"},
      {"molecule": "C=C(C)C1CC=C(C)CC1", "note": "(stereo not given)", "outcome": "inactive"},
      {"molecule": "CC(=O)CC(=O)Nc1ccccc1C", "outcome": "inactive"},
      {"molecule": "CC(C)CC(=O)OCc1ccccc1", "outcome": "inactive"},
      {"molecule": "C=CCCCCCCCCC=O", "outcome": "inactive"},
      {"molecule": "CC(C)CCCCCOC(=O)CS", "outcome": "inactive"},
      {"molecule": "CC1CCC(=O)C1=O", "note": "(stereo not given)", "outcome": "inactive"},
      {"molecule": "N#Cc1ccc(C2CCCc3cncn32)cc1", "note": "(stereo not given)", "outcome": "inactive"},
      {"molecule": "CCc1cccc(C)c1N(C(=O)CS(=O)(=O)O)C(C)COC", "note": "(stereo not given)", "outcome": "inactive"},
      {"molecule": "CC(C)CCOCc1ccccc1", "outcome": "inactive"},
      {"molecule": "CC1C(C)(C)C2=C(C(=O)CCC2)C1(C)C", "note": "(stereo not given)", "outcome": "inactive"},
      {"molecule": "CCCCCCCO", "outcome": "inactive"},
      {"molecule": "CCOc1ccc(NC(N)=O)cc1", "outcome": "inactive"},
      {"molecule": "CC(C)=CCCC(C)=CC#N", "outcome": "inactive"},
      {"molecule": "CC1=NN(c2ccc(S(=O)(=O)O)cc2)C(=O)C1N=Nc1ccccc1", "note": "(stereo not given)", "outcome": "inactive"},
      {"molecule": "O=C(OCCc1ccccc1)c1ccccc1", "outcome": "inactive"},
      {"molecule": "CO[Si](C)(C)OC", "outcome": "inactive"},
      {"molecule": "C[Si]1(C)O[Si](C)(C)O[Si](C)(C)O[Si](C)(C)O[Si](C)(C)O1", "outcome": "inactive"},
      {"molecule": "O=C(Oc1ccccc1)c1ccccc1O", "outcome": "inactive"},
      {"molecule": "C=C[Si](OCCOC)(OCCOC)OCCOC", "outcome": "inactive"},
      {"molecule": "CC(Cl)COP(=O)(OCC(C)Cl)OCC(C)Cl", "note": "(stereo not given)", "outcome": "inactive"}
    ]}
  ]
}
